# Screening data: PubChem BioAssay, National Center for Advancing Translational Sciences (NCATS)
# Shown are actives, neighbours in structure and some others; about 3.9% of the full set was active somewhere.
# HT1080NT lethal = qHTS for induction of synthetic lethality in tumor cells producing 2HG: qHTS for the HT-1080-NT fibrosarcoma cell line | hit rate 1.6% among 360,000 | Potency, µM (highest dose often 46.1 µM), without a hit: at the top dose activity, negative = less viability, hits mostly cytotoxic | HT-1080-NT fibrosarcoma viability, CellTiter-Glo ATP luminescence, 48 h;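 further: NT is the 2HG producing partner of a matched IDH1 knockdown line; 0% = DMSO-treated cells and -100% = media-only wells without cells; nearly all actives have a fitted effect of over 55% in size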
#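 Viability of the 2HG-overproducing fibrosarcoma line after 48 hours of compound exposure at 37 degrees C was determined by luminescence with CellTiter-Glo, and concentration-effect curves were then fitted and categorized.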
# TGFb SMAD3 inh = qHTS for Inhibitors of TGF-b; HepG2 CAGA-GFP TGF-b/SMAD3 reporter, GFP fluorescence, 18 h; TGF-beta stimulated, 500 pg/mL final; Potency, µM (top dose mostly 46.1 µM), for inactives: at the highest dose activity, negative = inhibition, hits mostly inhibitors; hit rate 1.2% among 410,000; further: on the % scale 0 is the no-effect control and ±100 the full control effect; nearly all actives have a fitted effect of over 65% in size
#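 Using HEPG2 CAGA-GFP reporter cells at 1000 cells/well, we pinned test compounds, stimulated with recombinant TGF-beta (500 pg/mL final) and measured total well GFP after 18 h.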
# HT1080 IDH1KD tx = qHTS for induction of synthetic lethality in tumor cells producing 2HG: qHTS for the HT-1080-IDH1KD cell line | HT-1080 IDH1 knockdown viability, ATP luminescence, 48 h | Potency, µM (top dose mostly 46.1 µM), for inactives: at the highest dose activity, negative = toxicity, most hits filed as cytotoxic | hit rate 2% among 360,000 | AID 686971, 2013;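 further: 0% = DMSO wells and -100% = cell-free medium wells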
#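 Luminescent ATP read-out (CellTiter-Glo, 10 min at room temperature) after 48 h compound exposure at 37 °C gave viability of IDH1-knockdown HT-1080 cells. Activity was normalised to DMSO and cell-free wells, then fitted as concentration-response curves.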
# ATXN2 expr inh = Primary qHTS for Inhibitors of ATXN expression. HEK-293 ATXN2-luciferase reporter, luminescence, 24 h. Potency, µM (highest dose often 57 µM), for the others: at the top dose activity change, negative = inhibition, hits mostly inhibitors. hit rate 0.72% among 360,000; further: on the % scale 0 is the no-effect control and ±100 the full control effect; nearly all actives have a fitted effect of over 55% in size
#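 ATXN2-luciferase reporter cells (luciferase flanked by upstream and downstream ATXN2 gene portions) were treated 24 h at 37 °C with compounds at up to 57 uM. SteadyGlo luminescence gave expression; GF-AFC fluorescence gave viability.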
# S2 tox = Viability Counterscreen for Primary qHTS for Inhibitors of ATXN expression; S2 cells (HEK-293 line with an ATXN2-luciferase reporter) viability, CellTiter-Fluor protease fluorescence, 24 h; AID 651635, 2014; hit rate 0.49% among 400,000; Potency, µM (top dose mostly 56.7 µM), hits mostly cytotoxic; further: nearly all actives have a fitted effect of over 40% in size
# HepG2 viability = qHTS for Inhibitors of TGF-b: Cytotox Counterscreen; HepG2 CAGA-GFP viability, ATP luminescence, 18 h; Potency, µM (highest dose often 46.1 µM), without a hit: at the top dose activity change, negative = cytotoxicity, actives largely listed as cytotoxic; hit rate 0.76% among 410,000; AID 588856, 2011
#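 HepG2 CAGA-GFP cells (1000/well, DMEM with 1% FBS) received compound, then TGF-beta at 500 pg/mL final, and were incubated 18 hours at 37 degrees C. Viability was read by CellTiter-Glo luminescence. Media-only wells were set as complete cell-killing and DMSO as no toxicity.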
# Numbers without * were called inactive; i = inactive; ? = inconclusive; nt = no result shown; [ ] = another dose, or the depositor's remark. The call rests on the fitted dose curve; in most records, active means well fitted curve in the direction sought with a large enough effect; inconclusive means small, poorly fitted or top-dose-only effect, or another doubt; inactive means no such curve, though single readings can be large; an effect the other way counts as inactive or inconclusive. Potency means the concentration at half of the fitted maximal effect.
SMILES,HT1080NT lethal,TGFb SMAD3 inh,HT1080 IDH1KD tx,ATXN2 expr inh,S2 tox,HepG2 viability
O=c1c2ccccc2n(Cc2c(F)cccc2Cl)c(=O)n1Cc1ccccc1,nt,1.5%,nt,6.5%,i,-9.3%
CC1(C(=O)NCc2cccc3ccccc23)CCN1C(=O)Cc1ccc(-c2ccccc2)cc1 (stereo not given),18.4µM*,?,?,?,?,-31.9%
CCc1cnc2c(c1SCC(=O)c1ccc(OC)cc1)c(=O)n(C)c(=O)n2C,nt,?,nt,1.7%,?,-20.4%
CCc1ccc(Nc2cc(C(=O)NCCCN3CCOCC3)c3ccccc3n2)cc1,-12.8%,-4.9%,?,-30.6%,?,7.08µM*
CCC(c1ccc(O)c(O)c1)C(CC)c1ccc(O)c(O)c1 (stereo not given),23.1µM*,?,20.6µM*,?,nt,-18.5%
O=C(c1ccccc1)[C@@H]1[C@@H]2C(=O)N(c3ccc(F)cc3)C(=O)[C@@H]2C2CCCN21 (stereo not given in full),?,?,23.1µM*,nt,?,-52.0%
C[C@]12CC[C@H](O)CC1=CC[C@@H]1[C@H]2CC[C@]2(C)C(c3cccnc3)=CC[C@H]12,nt,nt,nt,-6.8%[25.6 µM],nt,nt
Cc1ccc(C(=O)Nc2cccc(-c3nc(CNC(=O)C4(C)CC4)c(C)o3)c2)s1,nt,nt,nt,nt,i,nt
CSc1ncc(C(=O)N2CCN(c3cccc(Cl)c3)CC2)c(C)n1,nt,?,nt,-30.5%,i,-35.4%
CN(C)c1cccc2c1C(=O)c1ccccc1C2=O,-26.9%,-22.6%,-23.6%,-2.5%,?,-18.4%
Oc1ccc(C2CCN(c3ccnc4ccccc34)CC2)cc1O,nt,nt,nt,18.5%,nt,nt
Cc1cc(NC(=O)CC2CCCC2)n(-c2nc3ccccc3[nH]2)n1,?,-15.4%,18.4µM*,-30.1%,?,-35.6%
O=C(/C=C/NNC(=O)c1ccccc1)c1ccc([N+](=O)[O-])cc1,?,?,?,7.52µM*,?,-48.5%
COc1cc(/C=N/NC(=O)CCN2CCCCC2)ccc1O,1.8%,-25.7%,0.0%,-10.5%,?,-13.1%
COc1ccc(OC)c(-c2cc(Cl)c3c(c2)CC(CNC(=O)[C@@H]2CCCN2C(C)=O)O3)c1 (stereo not given in full),nt,nt,nt,nt,i,nt
COc1ccc(OC)c(CCNC(=O)c2cnn(-c3ccccc3Cl)c2C2CCN(C(=O)OC(C)(C)C)CC2)c1,nt,10µM*,nt,nt,nt,-18.4%
COc1ccc(CNC(=O)c2cc3c(=O)n(Cc4ccco4)ccc3nc2C)cc1,nt,?,nt,nt,nt,-11.7%
O=C(NNc1ccccc1)C(=O)NNS(=O)(=O)c1ccc(CCCl)cc1,?,-16.4%,?,nt,i,-18.4%
COc1ccc(C(O)c2nc(-c3ccc4ccccc4c3)cs2)cc1 (stereo not given),-28.3%,-9.2%,-14.1%,7.3%,i,-2.2%
CC(=O)CSc1ccc(-c2nc3ccccc3[nH]2)cn1,?,-0.6%,9.2µM*,-29.2%,i,10µM*
O=C1C=CC(=O)N1CCCCCCCCCCN1C(=O)C=CC1=O,?,12.6µM*,?,10µM*,8.91µM*,-28.2%
CCc1cccc(NC(=O)C(NS(=O)(=O)c2ccc3nc(C)sc3c2)C(C)C)c1 (stereo not given),nt,-14.6%,nt,-6.4%,i,1.6%
Cc1cccc(N(Cc2ccccc2)C(=O)CCl)c1,1.46µM*,?,1.3µM*,0.752µM*,0.532µM*,-85.5%
CCOC(=O)N1CCN(S(=O)(=O)c2ccc(C(=O)N(CCCN(C)C)c3nc4ccc(Cl)cc4s3)cc2)CC1,-18.1%,?,-11.7%,?,?,11.2µM*
CCC(=O)Nc1ccc2oc(-c3cccc(C)c3)nc2c1,-6.4%,0.0%,?,34.2%,i,20µM*
CC(C)(C)OC(=O)NCCCCCNC(=O)c1nc[nH]c1C(=O)NCCCCCNC(=O)OC(C)(C)C,-25.0%,?,-14.0%,22.4µM*,25.1µM*,-52.4%
CC1=NN(c2ccccc2)C(=O)/C1=C/C=C/c1ccccc1,3.26µM*,?,9.2µM*,?,?,-54.4%
CCCC(=O)C1=C(c2ccc(C)cc2)N(C(=O)CCC)n2cnnc2S1,nt,?,nt,nt,nt,20µM*
